Assay results taken from the supplement of paper PMC6555819.

How the values were obtained:
Test in all cases: PBM binding z-score (relative to random genomic background probes); higher = stronger binding; sequences stand for … in GC…GCGATTGACAGCGTAGAATGAAGG
[1] = test system: FXR:RXRa (NR concentration 270 nM, RXRa partner concentration 90 nM)
Procedure, shortened: (§1)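 Each nuclear receptor dimer, without ligand, was incubated for 1 h on custom Agilent 4×180K protein-binding microarrays. Binding was detected with antibodies against each partner (one per run), and scanned fluorescence was regression-normalized. The binding z-scores are referenced to random human genomic background probes.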

[2] = test system: LXRa:RXRa (NR concentration 270 nM, RXRa partner concentration 90 nM)
Procedure, shortened: as §1

[3] = test system: LXRa homodimer (NR concentration 270 nM)
Procedure, shortened: as §1

[4] = test system: LXRb:RXRa (NR concentration 270 nM, RXRa partner concentration 90 nM)
Procedure, shortened: as §1

[5] = test system: LXRb homodimer (NR concentration 270 nM)
Procedure, shortened: as §1

[6] = test system: PPARa:RXRa (NR concentration 270 nM, RXRa partner concentration 90 nM)
Procedure, shortened: as §1

[7] = test system: PPARg:RXRa (NR concentration 180 nM, RXRa partner concentration 90 nM)
Procedure, shortened: as §1

[8] = test system: PPARg:RXRa 270nM:90nM, anti-RXR (NR concentration 270 nM, RXRa partner concentration 90 nM)
Procedure, shortened: as §1

[9] = test system: PPARg:RXRa 30nM:10nM, anti-RXR (NR concentration 30 nM, RXRa partner concentration 10 nM)
Procedure, shortened: as §1

[10] = test system: PPARg:RXRa 90nM:30nM, anti-RXR (NR concentration 90 nM, RXRa partner concentration 30 nM)
Procedure, shortened: as §1

[11] = test system: PPARg:RXRa DBDmut IVT, anti-RXR (DBD mutation: RXRa K156A/R161A, NR concentration 270 nM, RXRa partner concentration 90 nM)
Procedure, shortened: as §1

[12] = test system: PPARg:RXRa IVT, anti-PPARg (NR concentration 270 nM, RXRa partner concentration 90 nM)
Procedure, shortened: as §1

[13] = test system: PPARg DBDmut:RXRa IVT, anti-PPARg (DBD mutation: PPARg1 K132A/R137A, NR concentration 270 nM, RXRa partner concentration 90 nM)
Procedure, shortened: as §1

[14] = test system: PPARg DBDmut IVT, anti-PPARg (DBD mutation: PPARg1 K132A/R137A, NR concentration 270 nM)
Procedure, shortened: as §1

[15] = test system: PPARg homodimer (NR concentration 180 nM)
Procedure, shortened: as §1

[16] = test system: PXR:RXRa (NR concentration 270 nM, RXRa partner concentration 90 nM)
Procedure, shortened: as §1

[17] = test system: PXR homodimer (NR concentration 270 nM)
Procedure, shortened: as §1

[18] = test system: RARa:RXR (NR concentration 270 nM, RXRa partner concentration 90 nM)
Procedure, shortened: as §1

[19] = test system: RARa homodimer (NR concentration 270 nM)
Procedure, shortened: as §1

[20] = test system: RARb:RXRa (NR concentration 270 nM, RXRa partner concentration 90 nM)
Procedure, shortened: as §1

Sequence | PBM binding z-score [1] | PBM binding z-score [2] | PBM binding z-score [3] | PBM binding z-score [4] | PBM binding z-score [5] | PBM binding z-score [6] | PBM binding z-score [7] | PBM binding z-score [8] | PBM binding z-score [9] | PBM binding z-score [10] | PBM binding z-score [11] | PBM binding z-score [12] | PBM binding z-score [13] | PBM binding z-score [14] | PBM binding z-score [15] | PBM binding z-score [16] | PBM binding z-score [17] | PBM binding z-score [18] | PBM binding z-score [19] | PBM binding z-score [20]
ATTTCTAGGTAACAAGTTCAGTGAAAGAGAGGAC | 1.38 | 1.39 | 1.04 | 1.18 | 1.41 | 2.76 | 3.06 | 3.44 | 1.82 | 3.09 | 5.53 | 4.99 | 3.1 | 2.25 | 1.94 | 1.79 | 2.69 | 1.45 | 2.03 | 2.12
TAGCCTAGGTCATTCATGGGCCAGTATAGAAAGC | 4.38 | 3.5 | 0.512 | 2.34 | 0.48 | 3.38 | 2.02 | 2.1 | 0.373 | 1.1 | 1.41 | 2.53 | 0.271 | 0.314 | 1.08 | 1.66 | -0.168 | 2.61 | -0.242 | 3.66
AGTCAATGTTCAGGACGAGGTAACGTAAAGCACG | -0.0403 | -0.35 | -0.0733 | -0.154 | -0.516 | -0.141 | 0.531 | -0.297 | 0.071 | -0.0574 | -0.569 | 0.526 | 0.282 | 0.266 | -0.126 | -0.119 | -0.33 | 0.306 | 0.567 | 0.167
CTCGAAAGGTCTGTTGAGGTGAGTATACGGATAA | 0.57 | -0.177 | -0.581 | -0.275 | -0.339 | 0.697 | -0.00878 | 0.182 | -0.0313 | 0.242 | -0.464 | 0.358 | 0.678 | 0.237 | 0.0956 | 0.48 | -0.39 | 1.61 | -0.325 | 1.47
TGTCAAAGTTCAGAGGTAACGTAAGTATCCACAC | 4.53 | 4.37 | 1.55 | 2.56 | 0.204 | 4.07 | 6.27 | 6.33 | 3.46 | 6.02 | -0.368 | 3.54 | 0.775 | 1.39 | 2.26 | 3.39 | 0.858 | 3.43 | 0.97 | 4.36
CCTTACGGGTCACGAGGTTATAGCCCGACGAGCG | 6.99 | 4.42 | 0.302 | 3.77 | -0.0981 | 6.03 | 7.34 | 6.97 | 3.33 | 5.71 | 3.74 | 5.56 | 0.959 | 1.66 | 3.14 | 4.59 | -0.00848 | 6.27 | 0.153 | 4.74
